About 83,000 compounds went through this panel and 20% of them were active in at least one assay; those are over-represented in the sample as a whole.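 Single-concentration screen, 48 h exposure, 96-well plates. Endpoint: percent growth. Below 10 = active.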 A number with no mark means an inactive call. Activity calls are given as the source filed them.

What all share (experiment): NCI-60 one-dose screen, 48 h (100 = growth as untreated, 0 = no growth, -100 = all killed)
The test system of assay [1] is SW-620 colon. Particulars: 10 µM unless noted.
In assay [2] the test system is MCF7 breast. The settings on record: 10 µM.
For assay [3], the system named is HCT-116 colon. Particulars: 10 µM unless noted.
For assay [4], the system named is HCC-2998 colon. The settings on record: 10 µM unless noted.
Assay [5] has as its system KM12 colon. The settings on record: 10 µM unless noted.
Assay [6] deals with MDA-MB-435 melanoma. Particulars: 10 µM unless noted.

In the case of `O=C1c2cc(I)ccc2Oc2cc([N+](=O)[O-])ccc2N1c1ccc(Cl)cc1F`, the growth in assay [1] was 82.5%; in assay [2], 80.7%; in assay [3], 67.8%; in assay [4] it was 102%; in assay [5] it was 81.2%.

Take `O=c1oc2ccc(Cl)cc2c(=O)n1-c1ccc(Cl)cc1F`: the growth was 9.15% (active) in assay [1]; 0.727% (active) in assay [2]; 2.58% (active) in assay [3]; 10.7% in assay [4]; -9.11% (active) in assay [5].

With `O=c1oc2ccc(F)cc2c(=O)n1-c1ccc(Br)cc1F`, the growth was 0.521% (active) in assay [6]; 10.2% in assay [1]; -3.48% (active) in assay [2]; 2.22% (active) in assay [3]; 13.4% in assay [4]; 0.328% (active) in assay [5].

Regarding `Nc1cccc(Nc2cc(S(=O)(=O)O)c(N)c3c2C(=O)c2ccccc2C3=O)c1`, the growth in assay [6] was 109%; in assay [1] it was 104%; in assay [3] it was 108%; in assay [5], 105%.

Turning to `Cc1ccc(NC2=CC(=O)C(=O)c3ccccc32)c(C)c1`, the growth was -77% (active) in assay [6], -6.25% (active) in assay [3], 29.1% in assay [4] and 46.4% in assay [5].

As to `O=c1oc2ccc(Cl)cc2c(=O)n1-c1cc(C(F)(F)F)cc(C(F)(F)F)c1`, the growth in assay [1] is 6.78% (active); in assay [2], 2.18% (active); in assay [3] it was -12.7% (active); in assay [4], 5.83% (active); in assay [5], -31.5% (active).

Consider `O=C1c2cc(Br)ccc2Oc2cc([N+](=O)[O-])ccc2N1c1ccc(I)cc1F`, for which the growth was 102% in assay [6]; 94.2% in assay [1]; 97.1% in assay [2]; 87.5% in assay [3]; 102% in assay [4]; 100% in assay [5].

As to `CN(CCc1ccccc1)C(=S)N(C(=O)c1ccc([N+](=O)[O-])cc1)c1ccc(Cl)cc1`, the growth in assay [6] is 85.9%; in assay [1] it was 75.3%; in assay [2], 33%; in assay [3] it was 67.3%; in assay [4], 110%; in assay [5], 49.6%.

With `O=c1oc2ccc(I)cc2c(=O)n1-c1ccc(F)cc1F`, the growth in assay [6] was 1.74% (active); in assay [1] it was 19.7%; in assay [2], 5.86% (active); in assay [3] it was 6.72% (active); in assay [4], 26%; in assay [5], 3.81% (active).

Turning to `O=C(CCc1nnc2sc(-c3ccc(Cl)cc3Cl)nn12)c1nc2ncccc2[nH]1`, the growth in assay [6] is -31.2% (active); in assay [2], 6.03% (active); in assay [3], -73.6% (active); in assay [4], -71.6% (active); in assay [5], -52.2% (active).

Regarding `O=c1oc2ccc(I)cc2c(=O)n1-c1ccc(Br)cc1F`, the growth in assay [6] is -3.14% (active); in assay [2], 1.77% (active); in assay [3], 0.474% (active); in assay [4] it was 16.2%; in assay [5], -4.63% (active).

Take `O=C1c2cc(Cl)ccc2Oc2cc([N+](=O)[O-])ccc2N1c1ccc(F)cc1F`: the growth in assay [6] was 93.4%; in assay [1], 85.9%; in assay [2], 86.6%; in assay [3] it was 79.7%; in assay [4], 115%; in assay [5] it was 94.6%.

In the case of `O=C(Nc1ccc(Br)cc1F)c1cc(F)ccc1O`, the growth was -1.29% (active) in assay [6]; 10.2% in assay [1]; 3.43% (active) in assay [2]; 2.34% (active) in assay [3]; 17.8% in assay [4]; 0.627% (active) in assay [5].

For `CC[C@]1(O)C[C@@H]2CN(CCc3c([nH]c4ccccc34)[C@@](C(=O)OC)(c3cc4c(cc3OC)N(C)[C@H]3[C@@](O)(C(=O)OC)[C@H](OC(=O)CCCBr)[C@]5(CC)C=CCN6CC[C@]43[C@@H]65)C2)C1`, the growth in assay [6] was -36% (active); in assay [1] it was 22.4%; in assay [2], 12.9%; in assay [3], 5.16% (active); in assay [4], 9.27% (active); in assay [5], 7.23% (active).

In the case of `CC(C)C[C@H](C(=O)N[C@@H](C)C(N)=O)N1CC=CCN(O)S1(=O)=O`, the growth was 119% [5 µM] in assay [6], 109% [5 µM] in assay [3], 110% [5 µM] in assay [4] and 109% [5 µM] in assay [5].

Consider `O=C(CCN1C(=O)c2ccccc2C1=O)Nc1ccc(Cl)cc1`, for which the growth in assay [6] was 68.9%; in assay [2] it was 72.4%; in assay [3], 61.4%; in assay [4] it was 75.2%; in assay [5] it was 75%.

Consider `O=c1oc2ccc(I)cc2c(=O)n1-c1ccc(Cl)cc1F`, for which the growth in assay [6] was 1.42% (active); in assay [1] it was 11.7%; in assay [2], 2.84% (active); in assay [3] it was 7.44% (active); in assay [5], 1.77% (active).

For `COc1ccc(C2C3=C(COC3=O)N(CCO)c3cc4c(cc32)OCCO4)cc1` (stereo unspecified), the growth in assay [6] is 1.1% (active); in assay [1] it was 55.2%; in assay [3], 77.2%; in assay [4], 76.5%; in assay [5], 49%.

Consider `O=c1c2cc(F)ccc2sc2c(NCCCNCCO)nc3ccc(Cl)cc3c12`, for which the growth in assay [6] is 40.1%; in assay [1] it was -38.8% (active); in assay [2] it was 31%; in assay [3], -18.5% (active); in assay [4], 60.7%; in assay [5] it was 44%.

As for `O=C(CCc1nnc2sc(COc3ccccc3)nn12)c1nc2ncccc2[nH]1`, the growth in assay [6] was 101%; in assay [1], 85.8%; in assay [2], 94.5%; in assay [3], 91.3%; in assay [4] it was 99.8%; in assay [5], 99.8%.

For `O=c1oc2ccc(-c3ccc(F)cc3F)cc2c(=O)n1-c1cccc(C(F)(F)F)c1`, the growth was 5.25% (active) in assay [6]; 12.6% in assay [1]; 3.59% (active) in assay [2]; 8.28% (active) in assay [3]; 22.9% in assay [4]; 3.37% (active) in assay [5].

Consider `O=C(Nc1ccc(I)cc1F)c1cc(Br)ccc1O`, for which the growth in assay [1] was 7.36% (active); in assay [2], 2.45% (active); in assay [3], -8.63% (active); in assay [4] it was 14.6%; in assay [5] it was -7% (active).

As to `O=C(CCc1nnc2sc(Cc3ccccc3Cl)nn12)c1nc2ncccc2[nH]1`, the growth in assay [6] was 102%; in assay [1], 88.4%; in assay [2], 80%; in assay [3], 84%; in assay [5], 97.1%.

Take `O=c1oc2ccc(Br)cc2c(=O)n1-c1ccc(F)cc1F`: the growth is 2.57% (active) in assay [6]; 16.3% in assay [1]; 2.33% (active) in assay [2]; 4.49% (active) in assay [3]; 4.24% (active) in assay [5].

Regarding `O=c1oc2ccc(F)cc2c(=O)n1-c1ccc(I)cc1F`, the growth in assay [6] was -1.4% (active); in assay [1] it was 11%; in assay [2], 1.73% (active); in assay [3], 7.36% (active); in assay [5] it was -0.975% (active).

`COc1c(B(O)O)cccc1-c1nc2ccc3[nH]ncc3c2c2c1C1CCC2C1` (stereo unspecified): the growth is 65.8% in assay [6]; 34.3% in assay [1]; 61.8% in assay [2]; 20.5% in assay [3]; 110% in assay [4]; 25.3% in assay [5].

For the compound `O=C(Nc1ccc(I)cc1F)c1cc(Cl)ccc1O`, the growth in assay [6] was -2.93% (active); in assay [1], 8.71% (active); in assay [2], 1.52% (active); in assay [3], -29.5% (active); in assay [4], 17.6%; in assay [5], -10.9% (active).

As for `Nc1ccc(-c2nn3c(CCC(=O)c4nc5ncccc5[nH]4)nnc3s2)c(O)c1`, the growth in assay [2] is 84.7%; in assay [3], 86.7%; in assay [4], 69.4%; in assay [5] it was 98.5%.

Take `CC[C@]1(O)C[C@@H]2CN(CCc3c([nH]c4ccccc34)[C@@](C(=O)OC)(c3cc4c(cc3OC)N(C)[C@H]3[C@@](O)(C(=O)OC)[C@H](OC(C)=O)[C@]5(CC)C=CCN6CC[C@]43[C@@H]65)C2)C1`: the growth in assay [6] was -38% (active); in assay [1], 22.7%; in assay [2], 10.6%; in assay [3] it was 7.92% (active); in assay [4] it was 0.153% (active); in assay [5], 8.64% (active).

Take `O=C(Nc1ccc(Br)cc1F)c1cc(Cl)ccc1O`: the growth in assay [6] was -13.9% (active); in assay [1] it was 11.7%; in assay [2], 0.423% (active); in assay [3] it was -30.5% (active); in assay [5], -30.9% (active).

For `O=C(Nc1ccc(F)cc1F)c1cc(Cl)ccc1O`, the growth in assay [6] was 4.56% (active); in assay [1], 14.5%; in assay [2] it was 3.22% (active); in assay [3] it was 8.39% (active); in assay [4] it was 23.1%; in assay [5], 5.33% (active).

Regarding `Nc1n[nH]c2ccc([C@@H]3Nc4ccc5[nH]ncc5c4[C@H]4[C@H]5CCC(C5)[C@H]43)cc12`, the growth was -7.49% (active) in assay [6]; 22.2% in assay [1]; 18.7% in assay [2]; 9.49% (active) in assay [3]; 26.2% in assay [4]; 11.5% in assay [5].

Source of the values: PubChem BioAssay (NCI).
